The source of these data is PMC7862700, “An all-to-all approach to the identification of sequence-specific readers for epigenetic DNA modifications on cytosine”.

Experiment in all cases: DAPPL (digital affinity profiling via proximity ligation, sequencing); 10 mM Tris-HCl pH 7.5, 50 mM NaCl, 1 mM DTT, 4% glycerol, room temperature, 30 min; GST-TFs on glutathione beads, 16-mer random dsDNA library, 0.1% formaldehyde crosslink after washing; high values mean tight binding
Holding throughout (details): protein: recombinant; tags: N-terminal GST; dsDNA, one strand shown

The target of one assay is T1, ELK1 (Homo sapiens, UniProt P19419 1-428).
T1 sequence: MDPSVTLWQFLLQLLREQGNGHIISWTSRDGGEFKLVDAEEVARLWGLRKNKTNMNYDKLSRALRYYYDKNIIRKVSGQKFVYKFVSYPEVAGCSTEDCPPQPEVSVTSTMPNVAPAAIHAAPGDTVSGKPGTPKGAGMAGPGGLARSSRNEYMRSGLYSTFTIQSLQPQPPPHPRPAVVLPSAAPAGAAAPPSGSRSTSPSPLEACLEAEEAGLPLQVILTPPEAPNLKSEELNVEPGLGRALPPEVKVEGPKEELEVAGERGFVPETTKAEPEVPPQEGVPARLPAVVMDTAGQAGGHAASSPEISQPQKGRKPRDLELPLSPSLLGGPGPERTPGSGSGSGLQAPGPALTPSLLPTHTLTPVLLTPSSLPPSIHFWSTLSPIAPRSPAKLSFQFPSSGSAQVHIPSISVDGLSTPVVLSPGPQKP
The gist of the method: (§1)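 Beads coated with glutathione captured GST-fused human transcription factors that had been expressed in yeast, and the factors were then given DNA barcodes and pooled with a tag-only sample. The pools were incubated with 200 nmole of a random double-stranded 16-mer DNA library in Tris/NaCl/DTT/glycerol buffer for 30 min at room temperature, washed, crosslinked with 0.1% formaldehyde and proximity-ligated with BsaI/T4 ligase at 37 °C for 1 h. PCR amplification and Illumina NextSeq500 sequencing came last. Binding signal is each hexamer's read frequency for a factor divided by its frequency for the tag-only sample.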

For another assay, the target named is T2, GABPA (Homo sapiens, UniProt Q06546 1-454).
T2 sequence: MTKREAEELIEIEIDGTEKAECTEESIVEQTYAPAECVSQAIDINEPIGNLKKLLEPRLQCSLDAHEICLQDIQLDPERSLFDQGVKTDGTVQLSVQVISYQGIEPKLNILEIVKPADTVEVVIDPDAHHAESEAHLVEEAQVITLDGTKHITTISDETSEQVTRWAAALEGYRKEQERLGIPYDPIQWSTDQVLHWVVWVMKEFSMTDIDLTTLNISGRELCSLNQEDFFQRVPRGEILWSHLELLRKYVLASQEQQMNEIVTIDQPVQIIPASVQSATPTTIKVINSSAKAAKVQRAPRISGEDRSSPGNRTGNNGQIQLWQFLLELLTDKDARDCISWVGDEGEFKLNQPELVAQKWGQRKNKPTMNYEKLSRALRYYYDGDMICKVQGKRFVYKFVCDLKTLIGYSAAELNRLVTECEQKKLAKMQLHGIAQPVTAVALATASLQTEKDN
In a few lines:
as §1

For a further assay, the target named is T3, ERG (Homo sapiens, UniProt P11308 1-479).
T3 sequence: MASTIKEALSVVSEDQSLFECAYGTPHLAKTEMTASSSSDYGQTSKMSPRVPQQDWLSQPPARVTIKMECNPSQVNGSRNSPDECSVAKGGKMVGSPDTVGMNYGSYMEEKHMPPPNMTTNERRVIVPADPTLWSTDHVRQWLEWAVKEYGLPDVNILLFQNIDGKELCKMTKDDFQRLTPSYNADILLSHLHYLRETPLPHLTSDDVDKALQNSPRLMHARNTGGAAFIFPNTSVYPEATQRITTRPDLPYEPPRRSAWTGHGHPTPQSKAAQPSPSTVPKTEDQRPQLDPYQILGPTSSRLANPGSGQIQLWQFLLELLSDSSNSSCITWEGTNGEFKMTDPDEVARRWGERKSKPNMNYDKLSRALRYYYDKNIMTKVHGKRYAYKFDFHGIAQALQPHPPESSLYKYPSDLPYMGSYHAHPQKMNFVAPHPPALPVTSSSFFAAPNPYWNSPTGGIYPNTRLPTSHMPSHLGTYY
In a few lines: as §1

A further assay deals with ELF1 (Homo sapiens, UniProt P32519 1-619). In a few lines:
as §1

Another assay deals with T4, EHF (Homo sapiens, UniProt Q9NZC4 1-300).
T4 sequence: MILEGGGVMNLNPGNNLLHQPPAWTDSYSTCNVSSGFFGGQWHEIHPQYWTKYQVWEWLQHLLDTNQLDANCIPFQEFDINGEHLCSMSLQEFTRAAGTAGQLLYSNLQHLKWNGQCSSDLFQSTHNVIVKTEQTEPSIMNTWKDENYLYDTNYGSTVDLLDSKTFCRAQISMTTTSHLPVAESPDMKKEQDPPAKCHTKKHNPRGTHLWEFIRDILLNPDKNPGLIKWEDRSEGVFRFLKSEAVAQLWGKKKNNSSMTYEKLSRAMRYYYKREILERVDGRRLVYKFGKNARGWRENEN
In a few lines:
as §1

Another assay deals with SPI1 (Homo sapiens, UniProt P17947 1-270). In a few lines: as §1
The target of another assay is SPIB (Homo sapiens, UniProt Q01892 1-262). In a few lines:
as §1

The next assay addresses T5, FEV (Homo sapiens, UniProt Q99581 1-238).
T5 sequence: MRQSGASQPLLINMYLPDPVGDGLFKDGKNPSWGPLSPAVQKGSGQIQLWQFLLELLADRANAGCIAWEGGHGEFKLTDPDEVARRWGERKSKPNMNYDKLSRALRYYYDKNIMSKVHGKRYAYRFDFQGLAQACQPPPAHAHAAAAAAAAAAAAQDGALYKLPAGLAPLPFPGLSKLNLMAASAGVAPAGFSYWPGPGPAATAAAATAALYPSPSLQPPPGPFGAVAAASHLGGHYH
The gist of the method: as §1

The target of another assay is ETV5 (Homo sapiens, UniProt P41161 1-510). The gist of the method: as §1
Sequence of ETV5 (P41161 whole entry): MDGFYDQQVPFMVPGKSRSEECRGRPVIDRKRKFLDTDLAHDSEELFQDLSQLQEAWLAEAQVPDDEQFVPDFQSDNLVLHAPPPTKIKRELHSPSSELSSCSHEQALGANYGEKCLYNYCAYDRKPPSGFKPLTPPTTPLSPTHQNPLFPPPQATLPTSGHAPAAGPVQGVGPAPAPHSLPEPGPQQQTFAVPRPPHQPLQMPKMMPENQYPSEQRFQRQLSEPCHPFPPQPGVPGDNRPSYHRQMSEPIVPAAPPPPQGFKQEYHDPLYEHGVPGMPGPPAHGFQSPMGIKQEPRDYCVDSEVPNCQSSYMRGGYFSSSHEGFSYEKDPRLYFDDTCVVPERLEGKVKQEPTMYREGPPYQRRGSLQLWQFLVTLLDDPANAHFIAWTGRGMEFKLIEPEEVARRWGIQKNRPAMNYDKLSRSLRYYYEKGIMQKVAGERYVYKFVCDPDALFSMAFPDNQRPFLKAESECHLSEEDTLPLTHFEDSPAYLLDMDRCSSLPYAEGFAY
Another assay addresses ELF4 (Homo sapiens, UniProt Q99607 1-663). In a few lines: as §1
The target of the next assay is T6, ELK4 (Homo sapiens, UniProt P28324-2 1-405).
T6 sequence: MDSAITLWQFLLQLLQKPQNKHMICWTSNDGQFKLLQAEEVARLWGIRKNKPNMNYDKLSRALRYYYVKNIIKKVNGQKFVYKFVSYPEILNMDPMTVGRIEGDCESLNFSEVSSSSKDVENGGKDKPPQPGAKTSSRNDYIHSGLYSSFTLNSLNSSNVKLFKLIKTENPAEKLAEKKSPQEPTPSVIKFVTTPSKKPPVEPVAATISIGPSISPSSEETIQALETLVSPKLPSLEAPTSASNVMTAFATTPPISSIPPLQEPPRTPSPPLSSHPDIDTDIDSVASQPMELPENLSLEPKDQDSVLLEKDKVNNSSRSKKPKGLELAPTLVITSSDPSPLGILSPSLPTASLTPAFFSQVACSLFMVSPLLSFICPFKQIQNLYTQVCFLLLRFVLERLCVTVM
The gist of the method: as §1

Another assay addresses T7, ETV2 (Homo sapiens, UniProt O00321 1-342).
T7 sequence: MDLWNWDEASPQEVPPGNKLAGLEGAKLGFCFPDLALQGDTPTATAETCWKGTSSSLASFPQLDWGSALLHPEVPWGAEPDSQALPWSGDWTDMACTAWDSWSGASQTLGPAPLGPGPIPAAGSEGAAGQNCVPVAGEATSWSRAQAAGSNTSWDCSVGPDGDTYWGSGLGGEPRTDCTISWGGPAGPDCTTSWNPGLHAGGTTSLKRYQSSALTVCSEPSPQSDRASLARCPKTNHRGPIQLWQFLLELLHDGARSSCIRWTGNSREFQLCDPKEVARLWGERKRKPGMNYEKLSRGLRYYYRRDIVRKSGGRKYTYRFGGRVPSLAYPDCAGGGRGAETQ
In a few lines:
as §1

A further assay concerns the target ETV1 (Homo sapiens, UniProt P50549 1-477). The gist of the method: as §1
The target in another assay is T8, ETV3L (Homo sapiens, UniProt Q6ZN32 1-361).
T8 sequence: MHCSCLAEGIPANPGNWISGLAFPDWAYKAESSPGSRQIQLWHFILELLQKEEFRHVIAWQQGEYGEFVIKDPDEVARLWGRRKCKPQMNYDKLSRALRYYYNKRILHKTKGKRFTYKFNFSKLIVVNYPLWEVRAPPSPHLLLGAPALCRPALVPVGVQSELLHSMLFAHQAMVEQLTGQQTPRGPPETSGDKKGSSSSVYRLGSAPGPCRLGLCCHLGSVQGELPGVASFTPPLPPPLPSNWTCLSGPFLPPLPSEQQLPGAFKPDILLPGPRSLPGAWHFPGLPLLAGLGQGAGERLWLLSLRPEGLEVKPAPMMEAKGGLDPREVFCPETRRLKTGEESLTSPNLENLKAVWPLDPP
In a few lines:
as §1

Another assay concerns the target T9, ETS2 (Homo sapiens, UniProt P15036 1-469).
T9 sequence: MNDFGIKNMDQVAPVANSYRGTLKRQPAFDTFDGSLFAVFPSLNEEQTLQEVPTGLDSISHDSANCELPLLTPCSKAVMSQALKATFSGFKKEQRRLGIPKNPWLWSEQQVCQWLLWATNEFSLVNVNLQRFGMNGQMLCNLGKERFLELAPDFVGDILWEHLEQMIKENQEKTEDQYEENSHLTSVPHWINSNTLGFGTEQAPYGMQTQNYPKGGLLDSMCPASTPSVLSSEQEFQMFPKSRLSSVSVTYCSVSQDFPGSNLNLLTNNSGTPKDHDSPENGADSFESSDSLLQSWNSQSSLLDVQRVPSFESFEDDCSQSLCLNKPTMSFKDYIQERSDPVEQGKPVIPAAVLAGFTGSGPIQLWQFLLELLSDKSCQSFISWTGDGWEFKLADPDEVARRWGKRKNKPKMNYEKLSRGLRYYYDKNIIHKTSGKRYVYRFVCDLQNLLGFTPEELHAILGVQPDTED
In a few lines:
as §1

The target in another assay is T10, SPDEF (Homo sapiens, UniProt O95238 1-335).
T10 sequence: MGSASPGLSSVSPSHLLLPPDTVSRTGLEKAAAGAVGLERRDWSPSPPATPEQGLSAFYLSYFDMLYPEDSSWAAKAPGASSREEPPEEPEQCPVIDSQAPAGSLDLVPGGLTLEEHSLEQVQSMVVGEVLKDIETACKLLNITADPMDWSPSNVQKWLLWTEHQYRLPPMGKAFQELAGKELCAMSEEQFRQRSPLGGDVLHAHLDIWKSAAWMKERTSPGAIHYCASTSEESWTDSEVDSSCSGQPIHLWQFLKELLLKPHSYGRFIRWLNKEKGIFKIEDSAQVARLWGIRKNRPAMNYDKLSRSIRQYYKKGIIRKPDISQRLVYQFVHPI
In a few lines:
as §1

Another assay addresses T11, ETV7 (Homo sapiens, UniProt Q9Y603 1-341).
T11 sequence: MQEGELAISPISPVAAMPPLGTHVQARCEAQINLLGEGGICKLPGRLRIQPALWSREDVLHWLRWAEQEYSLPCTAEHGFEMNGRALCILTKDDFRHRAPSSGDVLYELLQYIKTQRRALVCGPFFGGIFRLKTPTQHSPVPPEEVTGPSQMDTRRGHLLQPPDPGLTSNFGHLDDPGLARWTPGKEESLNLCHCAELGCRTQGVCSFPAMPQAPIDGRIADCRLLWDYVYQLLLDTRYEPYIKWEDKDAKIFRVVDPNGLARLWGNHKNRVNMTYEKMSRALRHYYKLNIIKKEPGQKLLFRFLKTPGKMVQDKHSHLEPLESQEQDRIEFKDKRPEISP
In a few lines: as §1

For a further assay, the target named is T12, ETV3 (Homo sapiens, UniProt P41162-2 1-143).
T12 sequence: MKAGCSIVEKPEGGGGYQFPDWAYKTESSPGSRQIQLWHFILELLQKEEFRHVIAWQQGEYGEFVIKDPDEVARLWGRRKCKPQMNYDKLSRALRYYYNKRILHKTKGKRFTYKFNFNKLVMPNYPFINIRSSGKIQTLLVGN
In a few lines: as §1

For the next assay, the target named is ETV6 (Homo sapiens, UniProt P41212 1-452). In a few lines:
as §1

Sequence of ELF4 (Q99607 whole entry): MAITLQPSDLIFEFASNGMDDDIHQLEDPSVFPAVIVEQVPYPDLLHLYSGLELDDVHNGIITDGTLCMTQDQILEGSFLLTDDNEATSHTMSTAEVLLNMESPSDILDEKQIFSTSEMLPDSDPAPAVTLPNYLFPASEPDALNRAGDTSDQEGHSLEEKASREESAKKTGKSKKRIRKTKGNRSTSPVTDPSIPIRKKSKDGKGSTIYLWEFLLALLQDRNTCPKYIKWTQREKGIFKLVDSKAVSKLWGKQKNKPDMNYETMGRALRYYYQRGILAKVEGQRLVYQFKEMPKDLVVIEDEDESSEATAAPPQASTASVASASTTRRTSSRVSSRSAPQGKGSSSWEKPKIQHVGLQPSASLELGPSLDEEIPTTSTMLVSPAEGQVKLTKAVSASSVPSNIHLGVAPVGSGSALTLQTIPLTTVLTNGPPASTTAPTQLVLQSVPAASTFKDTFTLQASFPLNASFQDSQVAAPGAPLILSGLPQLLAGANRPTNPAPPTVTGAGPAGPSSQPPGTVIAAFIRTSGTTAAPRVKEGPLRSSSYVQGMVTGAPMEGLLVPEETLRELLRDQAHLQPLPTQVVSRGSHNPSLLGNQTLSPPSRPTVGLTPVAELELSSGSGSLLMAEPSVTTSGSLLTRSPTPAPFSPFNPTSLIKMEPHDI
Sequence of ETV6 (P41212 whole entry): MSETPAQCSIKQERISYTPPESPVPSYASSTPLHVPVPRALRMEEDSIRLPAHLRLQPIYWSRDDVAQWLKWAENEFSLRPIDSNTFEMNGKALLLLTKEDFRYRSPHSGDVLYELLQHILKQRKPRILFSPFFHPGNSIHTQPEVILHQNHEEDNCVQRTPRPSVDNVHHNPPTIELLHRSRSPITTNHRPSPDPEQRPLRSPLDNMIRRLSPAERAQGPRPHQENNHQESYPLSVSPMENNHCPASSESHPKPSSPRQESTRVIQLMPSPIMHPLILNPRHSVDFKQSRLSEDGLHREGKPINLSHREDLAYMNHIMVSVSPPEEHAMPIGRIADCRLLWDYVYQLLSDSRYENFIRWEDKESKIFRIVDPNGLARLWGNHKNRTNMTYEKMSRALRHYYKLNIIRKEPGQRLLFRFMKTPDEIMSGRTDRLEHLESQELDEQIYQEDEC
Sequence of SPIB (Q01892 whole entry): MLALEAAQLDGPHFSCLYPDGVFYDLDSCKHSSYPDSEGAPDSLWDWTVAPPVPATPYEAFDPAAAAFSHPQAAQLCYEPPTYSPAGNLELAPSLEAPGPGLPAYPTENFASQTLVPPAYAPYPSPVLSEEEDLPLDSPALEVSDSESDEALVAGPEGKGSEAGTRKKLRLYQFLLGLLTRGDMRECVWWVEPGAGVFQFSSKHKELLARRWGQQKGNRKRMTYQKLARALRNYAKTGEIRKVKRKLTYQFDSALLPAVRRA
Sequence of ELF1 (P32519 whole entry): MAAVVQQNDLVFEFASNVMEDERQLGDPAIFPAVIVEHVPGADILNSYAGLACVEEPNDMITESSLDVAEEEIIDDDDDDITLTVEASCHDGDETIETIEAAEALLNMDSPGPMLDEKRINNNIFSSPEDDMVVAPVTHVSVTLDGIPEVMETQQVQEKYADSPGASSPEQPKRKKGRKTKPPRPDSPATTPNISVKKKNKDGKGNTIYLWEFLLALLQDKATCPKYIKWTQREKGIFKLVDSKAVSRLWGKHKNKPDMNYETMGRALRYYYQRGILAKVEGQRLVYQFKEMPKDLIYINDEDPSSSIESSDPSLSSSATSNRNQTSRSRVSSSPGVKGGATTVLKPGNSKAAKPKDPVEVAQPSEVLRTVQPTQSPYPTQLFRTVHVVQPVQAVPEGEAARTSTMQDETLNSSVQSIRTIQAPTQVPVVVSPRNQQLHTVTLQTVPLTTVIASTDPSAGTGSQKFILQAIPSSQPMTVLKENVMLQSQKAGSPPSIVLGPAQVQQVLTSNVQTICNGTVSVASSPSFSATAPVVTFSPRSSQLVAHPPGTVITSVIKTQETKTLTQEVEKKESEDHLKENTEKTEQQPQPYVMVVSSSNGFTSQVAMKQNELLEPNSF
Sequence of ETV1 (P50549 whole entry): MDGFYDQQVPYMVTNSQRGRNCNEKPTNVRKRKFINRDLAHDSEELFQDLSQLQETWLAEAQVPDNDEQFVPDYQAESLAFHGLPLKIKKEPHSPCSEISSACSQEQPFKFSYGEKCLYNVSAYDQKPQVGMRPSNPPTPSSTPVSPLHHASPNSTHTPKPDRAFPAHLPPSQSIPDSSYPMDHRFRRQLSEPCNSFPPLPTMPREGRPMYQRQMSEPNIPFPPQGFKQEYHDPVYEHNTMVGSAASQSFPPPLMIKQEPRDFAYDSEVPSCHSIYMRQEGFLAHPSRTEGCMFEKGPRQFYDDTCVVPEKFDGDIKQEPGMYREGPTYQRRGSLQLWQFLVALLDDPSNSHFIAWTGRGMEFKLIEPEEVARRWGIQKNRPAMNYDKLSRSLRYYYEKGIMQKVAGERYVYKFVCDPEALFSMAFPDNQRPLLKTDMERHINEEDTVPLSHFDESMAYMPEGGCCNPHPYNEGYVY

Take CGCCTG: the binding signal with ELK1 is 1.17 fold enrichment (6-mer frequency, TF over GST control); with GABPA, 1.08 fold enrichment (6-mer frequency, TF over GST control); with ERG it was 1.15 fold enrichment (6-mer frequency, TF over GST control); with ELF1, 1.12 fold enrichment (6-mer frequency, TF over GST control); with EHF, 1.11 fold enrichment (6-mer frequency, TF over GST control); with SPI1, 1.1 fold enrichment (6-mer frequency, TF over GST control). Further, the binding signal with SPIB is 1.07 fold enrichment (6-mer frequency, TF over GST control); with FEV, 1.08 fold enrichment (6-mer frequency, TF over GST control); in the assay with ETV5, 1.18 fold enrichment (6-mer frequency, TF over GST control); with ELF4, 1.05 fold enrichment (6-mer frequency, TF over GST control); with ELK4 it was 1.17 fold enrichment (6-mer frequency, TF over GST control); in the assay with ETV2, 1.01 fold enrichment (6-mer frequency, TF over GST control). For the same sequence, the binding signal in the assay with ETV1 was 1.09 fold enrichment (6-mer frequency, TF over GST control); in the assay with ETV3L, 1.1 fold enrichment (6-mer frequency, TF over GST control); with ETS2, 1.12 fold enrichment (6-mer frequency, TF over GST control); with SPDEF, 1.03 fold enrichment (6-mer frequency, TF over GST control); in the assay with ETV7 it was 1.01 fold enrichment (6-mer frequency, TF over GST control); in the assay with ETV3, 1.06 fold enrichment (6-mer frequency, TF over GST control). For the same sequence, the binding signal with ETV6 was 1.14 fold enrichment (6-mer frequency, TF over GST control).
